# PNC assembly inh – perinucleolar compartment assembly inhibition. actives 3.1% (n = 140,000). activity change (PNC), negative = inhibition, % at 10 µM. PC3M PTB-GFP, PNC prevalence imaging, 16 h; active compounds read low. AID 2417;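 active means readout at or below -70, meaning at least 70% loss of cells showing the perinucleolar compartment, a nuclear body marking cancer cells; inconclusive means readout between -30 and a set limit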
#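 Read-out is percentage of cells bearing a perinucleolar compartment, from automated 20x imaging of fixed, Hoechst-stained PC3M PTB-GFP cells. Cells were seeded 4 h, then exposed 16 h to compound (23 nl of library stock) in duplicate plates.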
# HTT cytoprotect – Huntington cell model cytoprotection by ATP luminescence; actives 0.14% (n = 230,000); PC12 HTT-Q103 induced, cytoprotection, ATP luminescence, 40 h; Potency, µM (doses to about 56.4 µM), most hits filed as activators; further: nearly all actives have a fitted effect of over 45% in size
#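 PC12 cells with ecdysone-inducible HTT exon 1 Q103-GFP, induced with 100 nM tebufenozide and co-treated with library compounds in a dose series (1536-well, 1500 cells/well). Cytoprotection read as ATP content by ATPlite luminescence.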
# HTT aggregate – reduces HttQ103-GFP aggregates in PC12 cells. Potency, µM (highest dose often 46.1 µM), hits mostly inhibitors. AID 1688. actives 1.1% (n = 220,000). PC12 HttQ103-GFP aggregates, Acumen cytometry, 40 h; further: nearly all actives have a fitted effect of over 60% in size
#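 Ecdysone-promoter PC12 model expressing HTT exon 1 Q103 fused to GFP, induced by tebufenozide at 100 nM final. Compounds titrated; aggregates sized 1–25 µm scored on a 488 nm laser cytometer.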
# Hits are given with their value; 0 = inactive; ? = inconclusive; - = no result given; ! = a repeat was not active; [ ] = dose if it differs, or a comment. Only a selection was taken, and hits are over-represented in it overall. Unless noted, the call rests on the fitted dose curve; in most records, active means well fitted curve in the direction sought with a large enough effect; inconclusive means small, poorly fitted or top-dose-only effect, or another doubt; inactive means no such curve, though single readings can be large; an effect the other way counts as inactive or inconclusive.
SMILES,PNC assembly inh,HTT cytoprotect,HTT aggregate
Cc1ccc(/C=c2\sc3n(c2=O)CN(c2ccc(Br)cc2)CN=3)o1,0,0,0
CCOc1ccc(-n2nc(C(=O)N3CCN(CC)CC3)c3ccccc3c2=O)cc1,-85.6,0[10 µM],0
CCCCN1/C(=C/c2ccc3ccccc3[n+]2CC)Sc2ccccc21,-,0[10 µM],2.5µM
Cc1ccc2oc(-c3ccccc3C(=O)O)cc(=O)c2c1,0,0[0.074 µM],0
COc1ccc(C)cc1NC(=O)c1ccc(S(=O)(=O)N2CCOCC2)cc1,?,0,0
COCCNc1nc(C(C)(C)C)nc2c1nnn2Cc1ccccc1Cl,-102,0[10 µM],0
CS(=O)(=O)N(CC(=O)NC1CC2CCC1C2)c1cccc(C(F)(F)F)c1 (configuration not stated),0,0,0
O=C(OCCN1C(=O)c2ccccc2C1=O)c1cccc(OC(F)F)c1,0,0[10 µM],0
O=C(COc1ccccc1Cl)Nc1ccc(CN2CCCCC2)cc1,-,0,0[9.22 µM]
COC(=O)C1=C(N)OC2=C(C(=O)CCC2)C1c1cccnc1 (configuration not stated),-,0[10 µM],0[9.22 µM]
COCc1cnc(C)nc1N,-,0[10 µM],0
CC1CCCC(C)N1C(=O)CSc1nnc(CSc2ncccn2)n1C (configuration not stated),-100,0[10 µM],0
Cc1nn(-c2ccccc2)c(N2CCCC2)c1/C=C1\N=C(c2ccccc2)OC1=O,0,0[0.074 µM],0
COc1ccc(CCNC(=O)c2cc(-c3cccs3)on2)cc1OC,?,3.5µM,0
Cc1sc2nc(SCC(=O)NCc3ccco3)n(-c3ccccc3)c(=O)c2c1C,-84,0,0
Cc1cccc(C2c3[nH]c4ccccc4c3CCN2C(=O)Cc2nc(-c3ccccc3)n[nH]2)n1 (configuration not stated),-,0,0
CCNC(=S)N/N=C(\C)c1ccc(N2CCOCC2)cc1,0,0[0.074 µM],0
Cc1c(Br)c(C(F)(F)F)nn1CC(=O)NCCCn1ccnc1,-,0[10 µM],0[9.22 µM]
CC(C)c1nc2sc3c(c2c(=O)o1)CCCC3,-94,0,0[9.22 µM]
CCC1=NN=C(c2ccc(F)cc2)C(c2c[nH]c3ccccc23)N1O (configuration not stated),-100,0[10 µM],0
O=C(O)CCCCCN1C(=O)/C(=C\c2ccncc2)SC1=S,-90,0[10 µM],0
CCN1CCN(Cc2ccc(NC(=O)c3ccc(C)c(NC(=O)c4nccn4C)c3)cc2C(F)(F)F)CC1,-,0[10 µM],0[9.22 µM]
C=CCNC(=S)N/N=C(\C)c1cccnc1,-,0,0
O=C(CNS(=O)(=O)c1ccccc1Br)OCC(=O)N1CCc2ccccc21,0,0[10 µM],0
O=c1[nH]c(CSc2nnc(-c3ccccc3)n2-c2ccccc2)nc2ccccc12,0,-,0
SMILES,PNC assembly inh,HTT cytoprotect,HTT aggregate
CCCCc1oc2ccccc2c1C(=O)c1cc(I)c(OCCN(CC)CC)c(I)c1,0,0,?
Cc1nc2c(cc1C(=O)N/N=C/c1ccc(O)c(O)c1)c(=O)n(C)c(=O)n2C,-88.8,0[10 µM],?
O=C(Nc1ccc(N2CCOCC2)cc1)c1cccc(S(=O)(=O)N2CCCC2)c1,0,0,0
CCc1ccc(/C=N/NC(=O)c2cc(-c3ccncc3)nc3ccccc23)s1,-110,0[10 µM],?
Cc1nn(CCc2nn[nH]n2)c2nc(-c3ccc(Br)cc3)cc(C(F)(F)F)c12,-,0[10 µM],?
CCNC(=O)c1ccc(C2SCC(=O)N2Cc2ccco2)cc1 (configuration not stated),0,0,0
Cc1ccc(CN2C(=O)c3ccccc3C2C(=O)NCc2cccnc2)cc1 (configuration not stated),0,0,0
O=C(COC(=O)[C@H](Cc1ccccc1)NC(=O)c1ccco1)NC(c1ccccc1)c1ccccc1,?,0,0
CCOC(=O)N1CCC(N2C(=O)c3ccccc3C2Nc2ccccc2C)CC1 (configuration not stated),?,0,0
CCOC(=O)C(=O)N(CC)C1CCS(=O)(=O)C1 (configuration not stated),-,0[10 µM],0[9.22 µM]
O=C(Nc1ccc(C(F)(F)F)cc1)C1(c2ccccc2)CC1,0,0[10 µM],0
CCC(C)N1C(=O)N(C)C2NC(=O)NC21 (configuration not stated),-,0[10 µM],0[9.22 µM]
O=C(NCCc1ccccc1)c1nc(-c2cccs2)no1,-,0,0
Cc1nc(C)c(C(=O)N/N=C/c2cc(Br)ccc2O)s1,-,0[10 µM],1.3µM
COC(=O)C1=NN(C(=O)c2ccccc2)C(C)(O)C1 (configuration not stated),?,0,0
CCOc1ccc(NC(=O)Cn2nnc(-c3ccccc3NC(=O)C3CC3)n2)cc1,0,0,0
COc1ccc(C(=O)C2CCCN(Cc3sc(N4CCCC4)nc3Cl)C2)c(OC)c1 (configuration not stated),-,0[10 µM],0[9.22 µM]
CCCc1cc(C(=O)Nc2nccs2)cs1,0,0[10 µM],0
NCCCNCCCCNCCCNC(=O)CCc1ccc(O)cc1,-,0[10 µM],-
Cc1nc2nc3c(c(=O)n2[nH]1)CCC3,?,0[0.074 µM],0
Cc1ccc(Sc2c(C=O)c3ccccc3n2C)cc1,0,0[10 µM],10µM
O=C(Sc1cccc2cccnc12)c1ccc(F)cc1,-,0[10 µM],10µM
Cc1cc2nc(-c3ccccn3)c(-c3ccccn3)nc2cc1C,-,0[10 µM],0[9.22 µM]
CCOc1ccc(Nc2nc(NCC3CCCO3)c3ccccc3n2)cc1 (configuration not stated),-,0,14µM
COc1ccc(C2=NOC(Cn3c(Cc4ccc(Cl)cc4)nc4c3c(=O)n(C)c(=O)n4C)C2)cc1 (configuration not stated),-108,0[0.074 µM],0[9.22 µM]
SMILES,PNC assembly inh,HTT cytoprotect,HTT aggregate
CN(C)c1ccc(C(=N)c2ccc(N(C)C)cc2)cc1,-,0,-
CN(C)c1ccc(C(=S)N2CCN(Cc3ccccc3)CC2)cc1,-,0[10 µM],0[9.22 µM]
O=C(CN1C(=O)C2CCCCC2C1=O)Nc1nc(-c2ccccn2)cs1 (configuration not stated),0,0,11µM
COc1ccc(Cn2c(O)c(C=Nc3ccc(C)cc3)c3ccccc3c2=O)cc1,?,?,0
Cc1nc(C)c(C(=O)N/N=C/c2c[nH]c3ccccc23)s1,-87,0,0
O=C(OCn1ncc(Cl)c(Cl)c1=O)c1ccccc1Cl,0,0,?
Cc1ccc(C)c(NC(=O)c2ccccc2Sc2ccc([N+](=O)[O-])cc2Cl)c1,0,?,0
COCCN(C(=O)COc1ccc(Cl)cc1)c1nnc(-c2cccnc2)s1,-100,0[10 µM],0
COc1ccc(CNC(=O)c2c(C)nc3ccccn23)cc1,0,0[10 µM],25µM
Cc1c(C(=O)OCCOC(C)C)[nH]c2c1C(=O)CC(C)(C)C2,0,0,0
O=C1CCCN1CCCNS(=O)(=O)c1ccc(Br)cc1,-,0[10 µM],0[9.22 µM]
O=C(NCC1CCN(S(=O)(=O)c2ccccc2)CC1)Nc1ccc(F)cc1F,-,0[10 µM],0[9.22 µM]
COc1cc(C)ccc1OCCCCN1CC(C)OC(C)C1 (configuration not stated),0,0,0
Cc1ccc(S(=O)(=O)Cc2ccc(C(=O)N3CCCCCC3)o2)cc1,0,0,0
CCOc1ccc(-c2cc(C(=O)N3CCN(C)CC3)c3ccccc3n2)cc1,0,0[0.074 µM],0
O=C1CC(N2CCN(c3ccc(Cl)c(Cl)c3)CC2)C(=O)N1 (configuration not stated),0,0,25µM
Cc1ccc(S(=O)(=O)N(CC(=O)N2CCN(c3ccccc3F)CC2)C2CCCCC2)cc1,0,0,?
C=CCNC(=S)N1CCN(c2cccc(C(F)(F)F)c2)CC1,-113.4,-,0
CCOC(=O)c1nn(-c2ccc(Cl)cc2)c2nnc(Cc3ccc(C)cc3)c(=O)n12,-109,-,0
CSc1nc(N(C)NC(=O)c2ccc(F)cc2)c2ccccc2n1,-82.6,0[10 µM],0
CCSc1ccccc1C(=O)N1CCN(c2ccc([N+](=O)[O-])cc2)CC1,-,0[10 µM],0[9.22 µM]
CCOC(=O)c1oc2cc(OCC(=O)OC)ccc2c(=O)c1-c1ccc(OC)c(OC)c1,-,0[10 µM],0[9.22 µM]
COc1ccccc1NC(=O)c1ccc(NC(=O)Cc2n[nH]c(=O)c3ccccc23)cc1,-,0[10 µM],0[9.22 µM]
